Compound activity: PubChem, The Scripps Research Institute Molecular Screening Center
PPARg SRC-3 ag = PPARgamma-driven SRC-3 recruitment agonism | activation, % at 8 µM | biochemical PPARgamma/SRC-3 coactivator recruitment assay | 200,000 compounds, 0.26% hits | P37231; in the data active = activation above about 23%
Target sequence (P37231 whole entry, looked up): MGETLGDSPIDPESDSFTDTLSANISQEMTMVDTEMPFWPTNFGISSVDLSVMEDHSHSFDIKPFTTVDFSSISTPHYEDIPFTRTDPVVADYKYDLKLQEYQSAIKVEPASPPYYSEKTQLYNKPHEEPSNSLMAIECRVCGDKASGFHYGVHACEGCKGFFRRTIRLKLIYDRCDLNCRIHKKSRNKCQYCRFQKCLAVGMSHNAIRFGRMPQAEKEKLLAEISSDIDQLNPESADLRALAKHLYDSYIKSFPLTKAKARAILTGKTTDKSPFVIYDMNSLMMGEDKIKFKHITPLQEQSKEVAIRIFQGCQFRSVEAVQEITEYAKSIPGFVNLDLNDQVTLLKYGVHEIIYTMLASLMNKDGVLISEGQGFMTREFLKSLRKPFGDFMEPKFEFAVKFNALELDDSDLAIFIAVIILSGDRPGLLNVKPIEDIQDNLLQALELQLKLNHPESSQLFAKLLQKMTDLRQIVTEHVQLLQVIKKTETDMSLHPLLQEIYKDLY
SRC3 TRFRET art = TR-FRET artefact, counter-screen to PPARgamma/SRC-3 agonist assay; AID 1048; 99,000 compounds, 0.39% hits; TR-FRET ratio at 8 µM; PPARgamma/SRC-3 format; hits give high values; in the data active = TR-FRET ratio above about 2000
PPARg SRC1 recr = agonists of human PPARgamma SRC-1 coactivator recruitment. P37231. PPARgamma-SRC-1 coactivator recruitment biochemical assay. activation, % at 8 µM. 200,000 compounds, 0.41% hits. AID 631; in the data active = activation above about 19%
SRC1 TRFRET art = counter-screen for PPARgamma SRC-1 recruitment agonists: TR-FRET artefact; TR-FRET detection artefact counter-screen, emission ratio; hits give high values; TR-FRET ratio at 8 µM; 99,000 compounds, 0.34% hits; AID 1051; in the data active = TR-FRET ratio above about 2300
TR-FRET SRC-2 ct = counter-screen for PPARgamma SRC-2 recruitment agonists: TR-FRET artefact | hits give high values | TR-FRET ratio at 8 µM | 200,000 compounds, 0.4% hits | AID 1049; in the data active = TR-FRET ratio above about 2000
PPARg SRC2 recr = promotes SRC-2 coactivator recruitment by human PPARgamma; P37231; PPARgamma LBD-SRC-2 recruitment, biochemical; activation, % at 8 µM; 200,000 compounds, 0.34% hits; AID 1032
PPARg SRC2 ag = human PPARgamma SRC-2 recruitment agonism, confirmation | AID 1297 | activation, % at 8 µM | shares compounds with PPARg SRC-3 ag | biochemical SRC-2 recruitment by PPARgamma | 790 compounds, 52% hits
PPARg SRC1 conf = human PPARgamma SRC-1 recruitment agonism, confirmation; 790 compounds, 43% hits; shares compounds with PPARg SRC-3 ag; AID 1300; PPARgamma–SRC-1 coactivator recruitment biochemical assay; activation, % at 8 µM; in the data active = activation above about 20%
PPARg SRC3 conf = human PPARgamma SRC-3 recruitment agonism, confirmation; shares compounds with PPARg SRC-3 ag; biochemical PPARgamma-SRC-3 coactivator recruitment, agonist mode; activation, % at 8 µM; 790 compounds, 29% hits; AID 1301; in the data active = activation above about 24%
Of the large screens only hits and unclear results are named; the others gave an inactive call (follow-up assays come after a bar, where shown). Compounds with a hit are over-represented: about 0.9% of the library has one in this group of screens. Cut-off read from the data, not from the text of the source, unless noted: active = activation above about 22%; inactive = the rest.

Cc1ccc(CSc2nc3ncccc3[nH]2)cc1	PPARg SRC2 recr 25 (no result: SRC3 TRFRET art, SRC1 TRFRET art) | PPARg SRC2 ag inactive | PPARg SRC1 conf inactive | PPARg SRC3 conf inactive
O=C(c1ccco1)N1N=C(c2ccc(Br)cc2)CC1(O)C(F)(F)F (configuration not stated)	PPARg SRC1 recr 23, TR-FRET SRC-2 ct 2022 | PPARg SRC2 ag inactive | PPARg SRC1 conf inactive | PPARg SRC3 conf inactive
COC(=O)CN1C(c2ccccc2)=Nc2ccc(Cl)cc2C1c1ccccc1 (configuration not stated)	none (no result: SRC3 TRFRET art, SRC1 TRFRET art)
C=CCOc1ccc(C2C(C(=O)c3cccs3)=C(O)C(=O)N2c2nnc(C)s2)cc1 (configuration not stated)	none (no result: SRC3 TRFRET art, SRC1 TRFRET art)
CC(C)CC(=O)NC(=S)Nc1cccc2nsnc12	PPARg SRC-3 ag 62.1, SRC3 TRFRET art 4035, PPARg SRC1 recr 135.4, SRC1 TRFRET art 5013, TR-FRET SRC-2 ct 3677, PPARg SRC2 recr 86.8 | PPARg SRC2 ag 136.6 | PPARg SRC1 conf 104.9 | PPARg SRC3 conf 81.0
CCOc1cccc(C(=O)Nc2nnc(-c3ccco3)s2)c1	PPARg SRC1 recr 22 (no result: SRC3 TRFRET art, SRC1 TRFRET art) | PPARg SRC2 ag inactive | PPARg SRC1 conf inactive | PPARg SRC3 conf inactive
CC(=O)c1sc(NC(=O)c2ccco2)nc1-c1ccccc1	none (no result: SRC3 TRFRET art, SRC1 TRFRET art)
CCc1ccc(-c2cc(C(F)(F)F)n3nc(C(=O)Nc4cnn(Cc5ccc(C)cc5)c4)cc3n2)s1	none (no result: SRC3 TRFRET art, SRC1 TRFRET art)
Nc1cc2nsnc2cc1Br	PPARg SRC-3 ag 333.8, PPARg SRC1 recr 230.5, TR-FRET SRC-2 ct 6354, PPARg SRC2 recr 265.2 (no result: SRC3 TRFRET art, SRC1 TRFRET art) | PPARg SRC2 ag 224.9 | PPARg SRC1 conf 166.8 | PPARg SRC3 conf 149.9
Clc1ccc(Cl)c2sc(N3CCCC3)nc12	none (no result: SRC3 TRFRET art, SRC1 TRFRET art)
CC(C)CC1NC(=O)N(CC(=O)NC2CCCc3ccccc32)C1=O (configuration not stated)	none
O=C(O)C1=C[C@H](c2csc3ccccc23)C[C@H](OCc2ccc(CO)cc2)O1	PPARg SRC1 recr 24 | PPARg SRC2 ag inactive | PPARg SRC1 conf inactive | PPARg SRC3 conf inactive
CCN(CC)c1ccc(/C=C(/C#N)c2nc3ccc(C)cc3[nH]2)c(OC(C)C)c1	none (no result: SRC3 TRFRET art, SRC1 TRFRET art)
N#Cc1cc(Oc2cccc3cccnc23)c(-n2nnc3ccccc32)cc1C#N	none (no result: SRC3 TRFRET art, SRC1 TRFRET art)
COc1ccc(C2=NN(C(=O)CSc3nc4ccccc4s3)C(c3ccc(OC)cc3)C2)cc1 (configuration not stated)	none
O=[N+]([O-])c1ccc(NCCCNS(=O)(=O)c2ccccc2)cc1	none
COc1cccc(C2C(C(N)=O)=C(C)Nc3nc(-c4ccccc4Cl)nn32)c1 (configuration not stated)	none
COc1cc(C2C(C(C)=O)=C(O)C(=O)N2CCc2c[nH]c3ccccc23)ccc1O (configuration not stated)	PPARg SRC1 recr 19 (no result: SRC3 TRFRET art, SRC1 TRFRET art) | PPARg SRC2 ag inactive | PPARg SRC1 conf inactive | PPARg SRC3 conf inactive
COc1ccc(C2CC(c3ccccc3)=NN2C(=O)COC(=O)c2ccc(Cl)nc2)cc1 (configuration not stated)	none
S=c1nc(-c2cccc(Cl)c2)[nH][nH]1	SRC3 TRFRET art 2145, PPARg SRC2 recr 28 | PPARg SRC2 ag 24 | PPARg SRC1 conf 21 | PPARg SRC3 conf inactive
CCN(CC)S(=O)(=O)c1ccc(OC)c(NC(=O)c2cc(C)on2)c1	none
COc1cccc(-c2nnc3sc(-c4ccccc4)nn23)c1	none
Cn1cccc1/C=C1\Cc2ccccc2C1=O	SRC1 TRFRET art 2340, PPARg SRC2 recr 24 | PPARg SRC2 ag inactive | PPARg SRC1 conf inactive | PPARg SRC3 conf inactive
Clc1ccc(Cl)c(-c2ccc(/C=N/c3ncn[nH]3)o2)c1	PPARg SRC-3 ag 58, PPARg SRC1 recr 49, TR-FRET SRC-2 ct 2699, PPARg SRC2 recr 54 (no result: SRC3 TRFRET art, SRC1 TRFRET art) | PPARg SRC2 ag 53 | PPARg SRC1 conf 38 | PPARg SRC3 conf 30
COc1ccc(OCCCC(=O)NCC(C)C)cc1	none (no result: SRC3 TRFRET art, SRC1 TRFRET art)
Cc1nc2ccc(-c3nc4cc(N)ccc4o3)cc2[nH]1	PPARg SRC1 recr 21 (no result: SRC3 TRFRET art, SRC1 TRFRET art) | PPARg SRC2 ag inactive | PPARg SRC1 conf inactive | PPARg SRC3 conf inactive
CCOCCCNC(=O)C(NC(=O)c1ccc(NC(C)=O)cc1)c1ccc(OC)cc1 (configuration not stated)	none
